For test [1], the system named is Sodium/Iodide Symporter (NIS), SLC5A5 (gene 6528). Kind of test: CPHEA_Stoker_NIS_Inhibition_RAIU: CPHEA's Radioactive Iodide Uptake (RAIU) Assay for Sodium/Iodide Symporter (NIS) Inhibition, Stoker and Laws Labs (AID 2283841). The procedure, abridged: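 hNIS-HEK293T-EPA cells incubated 2 h at room temperature with compound (0.001–100 uM, 0.5% DMSO) and 329 pM final 125I in HBSS/10 mM HEPES, pH 7.4. Intracellular 125I counted; normalised to DMSO maximal uptake, triplicate, three biological replicates.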

The target in test [2] is zebrafish Thyroid Hormone Receptor alpha (TRa), thraa (gene 30670) (UniProt Q98867). Kind of test: ATG_zfTRa_XSP2: Attagene TRANS-FACTORIAL Multi-Species (XSP1) HepG2 Assay for zebrafish Thyroid Hormone Receptor alpha (TRa) (AID 2283832).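 Note: actives raise zebrafish TRa-Gal4 reporter transcript above DMSO baseline.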 A digest of the protocol:
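HepG2 transiently transfected with GAL4-UAS reporter units and chimeric zebrafish TRa-Gal4; reporter mRNA quantified after 24 h dosing by RT-PCR, HpaI digestion and capillary electrophoresis fluorescence. Gain of signal vs DMSO; XSP2 medium contains 3 nM 6-alpha-fluorotestosterone, 1.5 nM norgestrel.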

The test system of test [3] is zebrafish Peroxisome Proliferator-activated Receptor gamma (PPARg), gene 557037. Kind of test: ATG_zfPPARg_XSP2: Attagene TRANS-FACTORIAL Multi-Species (XSP2) HepG2 Assay for zebrafish Peroxisome Proliferator-activated Receptor gamma (PPARg) (AID 2283833).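 Note: reporter mRNA from a zebrafish PPARg GAL4 chimera measured by RT-PCR and capillary electrophoresis; actives increase reporter signal over DMSO so AC50 reflects activation.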 How it is done: ATG_XSP2_multi-species_TRANS is a cell-based, multiplexed assay created by modifying the existing Attagene TRANS-FACTORIAL system to include a panel of nuclear receptors from some or all the following species: human (Homo sapiens), mouse (Mus musculus), frog (Xenopus laevis), zebrafish (Danio rerio), chicken (Gallus gallus), and turtle (Chrysemys picta). The ECOTOX-FACTORIAL format uses HepG2, a human liver cell line, with measurements taken at 24 hours after chemical dosing in a 24-well plate. Xsp2 included 3 nM 6-alpha-fluorotestosterone and 1.5 nM norgestrel to stimulate the androgen receptor.ATG_zfPPARg_XSP2 is one of 29 assay components measured or calculated from the ATG_XSP2_multi-species_TRANS assay. It is designed to make measurements of mRNA induction, a form of inducible reporter, as detected with fluorescence intensity signals by Reverse transcription polymerase chain reaction (RT-PCR) and Capillary electrophoresis technology.The assay endpoint ATG_zfPPARg_XSP2 was analyzed in the positive analysis fitting direction relative to DMSO as the negative control and baseline of activity. Using a type of inducible reporter, measures of mRNA for gain-of-signal activity can be used to understand the reporter gene at the transcription factor-level as they relate to the gene PPARg. Furthermore, this assay endpoint can be referred to as a primary readout, because this assay has produced multiple assay endpoints where this one serves a reporter gene function. To generalize the intended target to other relatable targets, this assay endpoint is annotated to the nuclear receptor intended target family, where the subfamily is non-steroidal.
Human liver HepG2 cells are transiently transfected with multiple reporter transcription units (MRTUs) in 6-well plates using FuGene 6 reagent (Roche; 3 ml FuGene/1 mg DNA). The MRTU constructs are regulated by a cis-regulating element (promoter). […] A major difference between the CIS and TRANS system is that in CIS activities of endogenous TFs are measured, whereas the TRANS assay evaluates changes in activities of exogenous, chimeric NR-Gal4 proteins. […] At the end of 24 hour incubation, total RNA was isolated using TriZol reagent (Invitrogen). The isolated RNA is then reverse-transcribed using oligo(dT) primer and Mo-MLV reverse transcriptase (Invitrogen) with DNAse I (Ambion) treatment for 30 min. […] The fragments were purified using Qiaquick PCR columns (Qiagen), analyzed on an ABI 3130xL genetic analyzer (Applied Biosystems) with peak positions identified by using a set of X-rhodamine (ROX)-labeled MapMarker1000 molecular weight standards (BioVentures). […]

The nature of test [4]: ATG_M_61_XSP2: Attagene TRANS-FACTORIAL Multi-Species (XSP2) HepG2 Assay for M61 Transcription Factor (Internal Marker) (AID 2283835; active = hit-call score of the fitted dose curve at least 0.9, where 1 is the maximum; inactive = score below 0.9;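 note: reporter mRNA of an internal background marker read by RT-PCR and capillary electrophoresis; active means a rise in signal above the DMSO baseline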). A digest of the protocol:
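HepG2 cells transiently transfected with multiple GAL4-UAS reporter units; 3 nM 6-alpha-fluorotestosterone and 1.5 nM norgestrel present to stimulate androgen receptor. After 24 h compound exposure, reporter mRNA measured by RT-PCR and capillary electrophoresis fluorescence, gain-of-signal versus DMSO baseline.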

Test [5] concerns the target zebrafish Thyroid Hormone Receptor beta (TRb), thrb (gene 30607) (UniProt Q9PVE4). Kind of test: ATG_zfTRb_XSP2: Attagene TRANS-FACTORIAL Multi-Species (XSP1) HepG2 Assay for zebrafish Thyroid Hormone Receptor beta (TRb) (AID 2283836). A digest of the protocol: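 HepG2 cells transiently transfected with chimeric zebrafish TRb-GAL4 reporter units, dosed 24 h with 3 nM 6-alpha-fluorotestosterone and 1.5 nM norgestrel present. Reporter mRNA quantified by RT-PCR and capillary electrophoresis; gain fitted against DMSO.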

Test [6] in a line: ATG_XTT_Cytotoxicity_XSP2: Cytotoxicity Assessment in the Attagene TRANS-FACTORIAL Multi-Species (XSP2) HepG2 Assay (AID 2283837). The procedure, abridged:
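HepG2 cells, transiently transfected with multiple reporter constructs, exposed to chemical for 24 h. Cell number assessed with XTT fluorescence read-out; loss of signal fitted relative to DMSO.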

For test [7], the target named is human Thyroid hormone Receptor beta (TRb), THRB (gene 7068) (UniProt P10828). Kind of test: ATG_hTRb_XSP2: Attagene TRANS-FACTORIAL Multi-Species (XSP2) HepG2 Assay for human Thyroid hormone Receptor beta (TRb) (AID 2283840).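 Note: actives raise reporter mRNA so potency reflects agonist-like gain of signal.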 A digest of the protocol: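 HepG2 cells were transiently transfected with GAL4-UAS multiplexed reporter units expressing chimeric NR-Gal4 proteins, dosed 24 h; reporter mRNA was quantified by RT-PCR, fluorescent labeling, HpaI digestion and capillary electrophoresis, fitted for gain of signal versus DMSO.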
Chain of human Thyroid hormone Receptor beta (TRb), THRB (gene 7068) (P10828 whole entry, looked up, the tested form may be a part): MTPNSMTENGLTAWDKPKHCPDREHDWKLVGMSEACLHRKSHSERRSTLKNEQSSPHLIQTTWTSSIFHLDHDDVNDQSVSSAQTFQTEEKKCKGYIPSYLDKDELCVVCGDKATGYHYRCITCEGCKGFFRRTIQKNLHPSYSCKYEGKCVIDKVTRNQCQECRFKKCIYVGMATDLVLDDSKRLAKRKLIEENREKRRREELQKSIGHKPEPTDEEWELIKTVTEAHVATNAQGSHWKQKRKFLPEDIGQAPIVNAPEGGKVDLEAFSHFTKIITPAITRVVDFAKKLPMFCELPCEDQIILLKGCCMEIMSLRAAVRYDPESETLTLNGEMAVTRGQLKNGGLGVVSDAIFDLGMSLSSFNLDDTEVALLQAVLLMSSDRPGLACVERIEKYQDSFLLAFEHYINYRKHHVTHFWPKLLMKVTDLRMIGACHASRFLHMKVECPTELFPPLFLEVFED

Test [8] concerns turtle Thyroid Hormone Receptor, alpha (TRa), gene 101949057. Kind of test: ATG_trTRa_XSP2: Attagene TRANS-FACTORIAL Multi-Species (XSP1) HepG2 Assay for turtle Thyroid Hormone Receptor, alpha (TRa) (AID 2283834).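 Note: hits raise reporter mRNA over the DMSO baseline so AC50 marks activators.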 The procedure, abridged:
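HepG2 cells transiently transfected with multiplexed GAL4-UAS reporter units expressing chimeric NR-Gal4 proteins were dosed for 24 hours. Reporter mRNA was quantified by RT-PCR with 6-FAM labelling and capillary electrophoresis, gain of signal scored against DMSO.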

Test [9] has as its target human Thyroid hormone Receptor alpha (TRa), THRA (gene 7067) (UniProt P10827). Kind of test: ATG_hTRa_XSP2: Attagene TRANS-FACTORIAL Multi-Species (XSP2) HepG2 Assay for human Thyroid hormone Receptor alpha (TRa) (AID 2283838). A digest of the protocol:
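HepG2 cells were transiently transfected with GAL4-UAS reporter units for chimeric human TRa-Gal4 and dosed for 24 hours, with 3 nM 6-alpha-fluorotestosterone and 1.5 nM norgestrel present. Reporter mRNA was quantified by RT-PCR, FAM labelling and capillary electrophoresis, with gain of signal fitted versus DMSO.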

The target of test [10] is frog Thyroid hormone Receptor alpha (TRa), thra-a (gene 397942) (UniProt P15204). Kind of test: ATG_frTRa_XSP2: Attagene TRANS-FACTORIAL Multi-Species (XSP2) HepG2 Assay for frog Thyroid hormone Receptor alpha (TRa) (AID 2283839).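 For AC50: AC50 reflects induction of frog TRa-driven reporter mRNA above DMSO baseline.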 A digest of the protocol:
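HepG2 cells transiently transfected with multiplexed GAL4-UAS reporter units expressing chimeric frog TRα-Gal4; reporter mRNA read 24 h after dosing by RT-PCR, FAM-labelled primer extension, HpaI digest and capillary electrophoresis. Gain of signal fitted versus DMSO.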

“And” between values parts separate entries of the source, which are not always exact repeats. Equal values may be shown once. Results filed as inconclusive are left out. The source holds several records for some structures; these can differ, active in one and inactive in another. The source made the active and inactive calls. Rule for the calls, unless noted: active = hit-call score of the fitted dose curve at least 0.9, where 1 is the maximum; inconclusive = response in the unintended direction; inactive = score below 0.9.

Chain of frog Thyroid hormone Receptor alpha (TRa), thra-a (gene 397942) (P15204 whole entry, looked up, the tested form may be a part): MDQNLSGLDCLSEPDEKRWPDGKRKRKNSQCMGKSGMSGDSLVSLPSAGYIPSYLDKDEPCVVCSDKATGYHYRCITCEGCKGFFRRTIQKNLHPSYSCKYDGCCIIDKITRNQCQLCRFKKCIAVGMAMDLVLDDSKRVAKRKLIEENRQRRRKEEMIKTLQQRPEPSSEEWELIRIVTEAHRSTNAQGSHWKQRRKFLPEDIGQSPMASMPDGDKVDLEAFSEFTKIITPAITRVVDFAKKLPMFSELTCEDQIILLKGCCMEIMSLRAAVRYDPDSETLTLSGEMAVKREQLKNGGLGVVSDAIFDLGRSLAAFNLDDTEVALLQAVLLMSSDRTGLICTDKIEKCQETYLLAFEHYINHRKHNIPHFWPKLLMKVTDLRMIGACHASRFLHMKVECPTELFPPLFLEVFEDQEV
Chain of human Thyroid hormone Receptor alpha (TRa), THRA (gene 7067) (P10827 whole entry, looked up, the tested form may be a part): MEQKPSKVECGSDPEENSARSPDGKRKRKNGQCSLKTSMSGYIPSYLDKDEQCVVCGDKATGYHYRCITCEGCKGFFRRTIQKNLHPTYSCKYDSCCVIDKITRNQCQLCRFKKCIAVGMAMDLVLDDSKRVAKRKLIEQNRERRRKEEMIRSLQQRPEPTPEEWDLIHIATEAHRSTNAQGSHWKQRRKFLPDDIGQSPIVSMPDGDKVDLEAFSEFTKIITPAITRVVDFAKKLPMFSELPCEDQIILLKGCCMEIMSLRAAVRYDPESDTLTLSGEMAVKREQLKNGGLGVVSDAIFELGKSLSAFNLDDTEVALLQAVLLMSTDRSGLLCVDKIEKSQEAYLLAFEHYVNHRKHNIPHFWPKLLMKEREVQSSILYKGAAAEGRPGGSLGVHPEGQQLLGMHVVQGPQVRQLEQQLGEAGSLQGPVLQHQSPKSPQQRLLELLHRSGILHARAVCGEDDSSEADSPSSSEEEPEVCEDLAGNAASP
Chain of zebrafish Thyroid Hormone Receptor beta (TRb), thrb (gene 30607) (Q9PVE4 whole entry, looked up, the tested form may be a part): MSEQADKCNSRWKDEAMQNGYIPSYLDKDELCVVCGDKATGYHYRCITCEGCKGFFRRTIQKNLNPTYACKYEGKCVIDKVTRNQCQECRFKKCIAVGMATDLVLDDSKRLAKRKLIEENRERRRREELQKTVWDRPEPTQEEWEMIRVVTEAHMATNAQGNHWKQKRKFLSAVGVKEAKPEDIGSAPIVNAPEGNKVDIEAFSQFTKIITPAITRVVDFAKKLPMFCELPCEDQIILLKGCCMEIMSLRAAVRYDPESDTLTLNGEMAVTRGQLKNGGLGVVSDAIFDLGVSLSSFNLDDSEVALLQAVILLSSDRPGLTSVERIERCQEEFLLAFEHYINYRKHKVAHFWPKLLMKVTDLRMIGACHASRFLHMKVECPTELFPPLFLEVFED
Chain of zebrafish Thyroid Hormone Receptor alpha (TRa), thraa (gene 30670) (Q98867 whole entry, looked up, the tested form may be a part): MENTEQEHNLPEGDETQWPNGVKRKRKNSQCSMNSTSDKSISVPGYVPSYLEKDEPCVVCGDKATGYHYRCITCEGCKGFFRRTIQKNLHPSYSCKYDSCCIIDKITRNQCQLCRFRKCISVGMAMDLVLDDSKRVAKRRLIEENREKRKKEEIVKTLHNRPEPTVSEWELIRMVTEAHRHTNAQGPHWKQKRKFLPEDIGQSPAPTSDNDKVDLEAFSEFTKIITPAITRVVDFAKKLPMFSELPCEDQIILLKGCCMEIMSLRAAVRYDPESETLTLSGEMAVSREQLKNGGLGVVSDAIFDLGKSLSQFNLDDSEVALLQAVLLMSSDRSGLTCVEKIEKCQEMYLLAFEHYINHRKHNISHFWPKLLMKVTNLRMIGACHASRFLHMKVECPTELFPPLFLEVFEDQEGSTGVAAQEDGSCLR

`O=C(OCc1ccccc1)c1ccccc1O`: in [1], the concentration at half-maximal activity (AC50) – broadly, the concentration giving half of the maximal activity seen – was 9.92 µM (active).

For the molecule `O=C(O)C(F)(F)C(F)(F)C(F)(F)C(F)(F)C(F)(F)C(F)(F)C(F)(F)C(F)F`, in [1], the AC50 is 18.4 µM (active).

In the case of `[Na+]`, the AC50 in test [1] was 5.73 µM (active).

As for `CC(=O)C1=C(C)[C@@H]2C[C@@]3(C1)[C@H](C)CC[C@H]3C2(C)C`, in test [1], the outcome was inactive.

As to `CCCCCC(=O)O[C@]1(C(C)=O)CC[C@H]2[C@@H]3CCC4=CC(=O)CC[C@]4(C)[C@H]3CC[C@@]21C`, the molecule was classed as inactive in test [2], in test [4], in [5], in test [6], in test [7] and in test [1]. Further, the AC50 in test [3] is 132 µM (active).

In the case of `O=c1cc(-c2ccc(O)cc2)oc2cc(O)cc(O)c12`, the molecule was called inactive in [2], in test [3], in test [8], in test [5], in test [6] and in test [9]. Further, the molecule was called inactive in test [7] and in test [1]. The AC50 in test [8] is 26.7 µM (active); in test [9], 6.26 µM (active); in test [10] it was 39.2 µM (active) and 44.6 µM (active); in [7], 7.81 µM (active).

For the molecule `CC/C(=C(\c1ccccc1)c1ccc(OCCN(C)C)cc1)c1ccccc1`, the call in [2], in test [3], in test [4], in [5], in test [10] and in [7] was inactive. Besides, in test [1], the result was inactive.

Regarding `CC(=O)N(C)C`, the outcome in test [1] was inactive.

As for `CC(C)(C)c1ccc(S)cc1`, the call in test [2], in test [8], in test [4], in [5], in test [6] and in [9] was inactive. Also, the molecule was classed as inactive in test [10].

For `CCC(C)COC(=O)CC(C)C` (centres undefined), the result in test [1] was inactive.

Regarding `CCCCCCOc1ccc(O)cc1`, the result in test [1] was inactive.

As to `CC(=O)OC(C)(C)C`, the result in [1] was inactive.

For `CCCCCC1CCC(=O)O1` (centres undefined), the outcome in test [1] was inactive.

`CCCCCCCCCCCCOCCOS(=O)(=O)O`: the half-maximal activity concentration (AC50) in test [1] was 9.92 µM (active).

For the molecule `C#C[C@]1(O)CC[C@H]2[C@@H]3CCc4cc(O)ccc4[C@H]3CC[C@@]21C`, the call in test [2], in [8], in [4], in test [5] and in test [1] was inactive. Moreover, the half-maximal activity concentration (AC50) in [7] was 0.0262 µM (active).

`O=C(O)C(F)(F)OC(F)(F)C(F)(F)OC(F)(F)C(F)(F)C(F)(F)C(F)(F)F`: the result in test [1] was inactive.

With `c1ccc(Cc2ccccc2)cc1`, the result in [1] was inactive.

Consider `CCCCCCCCOC(=O)c1ccc(O)cc1`, for which the outcome in [2], in [3], in test [8], in [4], in test [5] and in [9] was inactive. Besides, the result in test [10] and in test [7] was inactive. In [6], the AC50 was 41.3 µM (active).

Turning to `COC(=O)C(C)Oc1ccc(Oc2ncc(C(F)(F)F)cc2Cl)cc1` (centres undefined), the outcome in [1] was inactive.

`O=S(=O)(O)C(F)(F)C(F)(F)OC(F)(F)C(F)(F)F`: the outcome in test [1] was inactive.

For `C=C(C)C(=O)OCCC(F)(F)C(F)(F)C(F)(F)C(F)(F)C(F)(F)C(F)(F)C(F)(F)C(F)(F)F`, the result in [1] was inactive.

`CCCCCCCCCO`: in test [1], the outcome was inactive.
